According to publication PMC9911399, “Two distinct binding modes provide the RNA-binding protein RbFox with extraordinary sequence specificity”:
Substitutions are numbered along the chain they refer to; changes in the protein carry UniProt numbers. In all, about 16,000 sequences were measured (“ka relative to ugcaugu”: median about 0.096, highest 2% from about 0.35 on). This excerpt belongs to a sample that is enriched for the highest values.

T1: RBFOX1 RRM RbFoxmut (Fox-RRM*) (Homo sapiens, UniProt Q9NWB1 109-208, R118D;E147R;N151S;E152T)
T1 sequence: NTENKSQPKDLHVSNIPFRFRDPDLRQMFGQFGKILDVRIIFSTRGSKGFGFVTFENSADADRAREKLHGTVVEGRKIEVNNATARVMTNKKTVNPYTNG

B1: ACGCACA (DNA:RNA)
RNA: GGGAGACCGGAAUUCAGAUUGUCCACGCACAUUAAAUCCCGUCGUAGCCACCA
DNA 1: CAATCTGAATTCCGGTCTCCC
DNA 2: TGGTGGCTACGACGGGATT
B2: GCCGUUU (DNA:RNA)
RNA: B1 RNA with A25G, G27C, C28G, A29U, C30U, A31U
DNA 1: CAATCTGAATTCCGGTCTCCC
DNA 2: TGGTGGCTACGACGGGATT
B3: UCGUGAC (DNA:RNA)
RNA: B1 RNA with A25U, C28U, A29G, C30A, A31C
DNA 1: CAATCTGAATTCCGGTCTCCC
DNA 2: TGGTGGCTACGACGGGATT
B4: UCACAUA (DNA:RNA)
RNA: B1 RNA with A25U, G27A, C30U
DNA 1: CAATCTGAATTCCGGTCTCCC
DNA 2: TGGTGGCTACGACGGGATT
B5: AUAUGCA (DNA:RNA)
RNA: B1 RNA with C26U, G27A, C28U, A29G
DNA 1: CAATCTGAATTCCGGTCTCCC
DNA 2: TGGTGGCTACGACGGGATT
B6: GUAUGCA (DNA:RNA)
RNA: B1 RNA with A25G, C26U, G27A, C28U, A29G
DNA 1: CAATCTGAATTCCGGTCTCCC
DNA 2: TGGTGGCTACGACGGGATT
B7: GGAUGCA (DNA:RNA)
RNA: B1 RNA with A25G, C26G, G27A, C28U, A29G
DNA 1: CAATCTGAATTCCGGTCTCCC
DNA 2: TGGTGGCTACGACGGGATT
B8: UCCCGUA (DNA:RNA)
RNA: B1 RNA with A25U, G27C, A29G, C30U
DNA 1: CAATCTGAATTCCGGTCTCCC
DNA 2: TGGTGGCTACGACGGGATT
B9: UGAAUGU (DNA:RNA)
RNA: GGGAGACCGGAAUUCAGAUUGUCCUGAAUGUUUAAAUCCCGUCGUAGCCACCA
DNA 1: CAATCTGAATTCCGGTCTCCC
DNA 2: TGGTGGCTACGACGGGATT
B10: UGAAAUG (DNA:RNA)
RNA: B9 RNA with U29A, G30U, U31G
DNA 1: CAATCTGAATTCCGGTCTCCC
DNA 2: TGGTGGCTACGACGGGATT
B11: UGAUUGU (DNA:RNA)
RNA: B9 RNA with A28U
DNA 1: CAATCTGAATTCCGGTCTCCC
DNA 2: TGGTGGCTACGACGGGATT
B12: CUGAAUG (DNA:RNA)
RNA: B1 RNA with A25C, C26U, C28A, C30U, A31G
DNA 1: CAATCTGAATTCCGGTCTCCC
DNA 2: TGGTGGCTACGACGGGATT
B13: CUGAAUC (DNA:RNA)
RNA: B1 RNA with A25C, C26U, C28A, C30U, A31C
DNA 1: CAATCTGAATTCCGGTCTCCC
DNA 2: TGGTGGCTACGACGGGATT
B14: CCCUGAA (DNA:RNA)
RNA: B1 RNA with A25C, G27C, C28U, A29G, C30A
DNA 1: CAATCTGAATTCCGGTCTCCC
DNA 2: TGGTGGCTACGACGGGATT
B15: CGGUUCC (DNA:RNA)
RNA: B1 RNA with A25C, C26G, C28U, A29U, A31C
DNA 1: CAATCTGAATTCCGGTCTCCC
DNA 2: TGGTGGCTACGACGGGATT
B16: UUUCGAG (DNA:RNA)
RNA: B1 RNA with A25U, C26U, G27U, A29G, C30A, A31G
DNA 1: CAATCTGAATTCCGGTCTCCC
DNA 2: TGGTGGCTACGACGGGATT
B17: AUUAUUA (DNA:RNA)
RNA: B1 RNA with C26U, G27U, C28A, A29U, C30U
DNA 1: CAATCTGAATTCCGGTCTCCC
DNA 2: TGGTGGCTACGACGGGATT
B18: UUUUUAA (DNA:RNA)
RNA: B9 RNA with G26U, A27U, A28U, G30A, U31A
DNA 1: CAATCTGAATTCCGGTCTCCC
DNA 2: TGGTGGCTACGACGGGATT
B19: ACUUAAG (DNA:RNA)
RNA: B1 RNA with G27U, C28U, C30A, A31G
DNA 1: CAATCTGAATTCCGGTCTCCC
DNA 2: TGGTGGCTACGACGGGATT
B20: CCAGAGG (DNA:RNA)
RNA: B1 RNA with A25C, G27A, C28G, C30G, A31G
DNA 1: CAATCTGAATTCCGGTCTCCC
DNA 2: TGGTGGCTACGACGGGATT
B21: UCGAGAA (DNA:RNA)
RNA: B1 RNA with A25U, C28A, A29G, C30A
DNA 1: CAATCTGAATTCCGGTCTCCC
DNA 2: TGGTGGCTACGACGGGATT
B22: UUUCGCU (DNA:RNA)
RNA: B1 RNA with A25U, C26U, G27U, A29G, A31U
DNA 1: CAATCTGAATTCCGGTCTCCC
DNA 2: TGGTGGCTACGACGGGATT
B23: GAACGUU (DNA:RNA)
RNA: B9 RNA with U25G, G26A, A28C, U29G, G30U
DNA 1: CAATCTGAATTCCGGTCTCCC
DNA 2: TGGTGGCTACGACGGGATT
B24: UUGAACC (DNA:RNA)
RNA: B1 RNA with A25U, C26U, C28A, A31C
DNA 1: CAATCTGAATTCCGGTCTCCC
DNA 2: TGGTGGCTACGACGGGATT
B25: GGAACGU (DNA:RNA)
RNA: B9 RNA with U25G, U29C
DNA 1: CAATCTGAATTCCGGTCTCCC
DNA 2: TGGTGGCTACGACGGGATT
B26: UUGAACG (DNA:RNA)
RNA: B1 RNA with A25U, C26U, C28A, A31G
DNA 1: CAATCTGAATTCCGGTCTCCC
DNA 2: TGGTGGCTACGACGGGATT
B27: UGGACCG (DNA:RNA)
RNA: B9 RNA with A27G, U29C, G30C, U31G
DNA 1: CAATCTGAATTCCGGTCTCCC
DNA 2: TGGTGGCTACGACGGGATT
B28: UGGAACG (DNA:RNA)
RNA: B1 RNA with A25U, C26G, C28A, A31G
DNA 1: CAATCTGAATTCCGGTCTCCC
DNA 2: TGGTGGCTACGACGGGATT
B29: CGAACGU (DNA:RNA)
RNA: B9 RNA with U25C, U29C
DNA 1: CAATCTGAATTCCGGTCTCCC
DNA 2: TGGTGGCTACGACGGGATT
B30: CCGAACG (DNA:RNA)
RNA: B1 RNA with A25C, C28A, A31G
DNA 1: CAATCTGAATTCCGGTCTCCC
DNA 2: TGGTGGCTACGACGGGATT
B31: GUUAACG (DNA:RNA)
RNA: B1 RNA with A25G, C26U, G27U, C28A, A31G
DNA 1: CAATCTGAATTCCGGTCTCCC
DNA 2: TGGTGGCTACGACGGGATT
B32: UUAAACG (DNA:RNA)
RNA: B9 RNA with G26U, U29A, G30C, U31G
DNA 1: CAATCTGAATTCCGGTCTCCC
DNA 2: TGGTGGCTACGACGGGATT
B33: CGGAACG (DNA:RNA)
RNA: B1 RNA with A25C, C26G, C28A, A31G
DNA 1: CAATCTGAATTCCGGTCTCCC
DNA 2: TGGTGGCTACGACGGGATT
B34: UGGACGU (DNA:RNA)
RNA: B9 RNA with A27G, U29C
DNA 1: CAATCTGAATTCCGGTCTCCC
DNA 2: TGGTGGCTACGACGGGATT

Target: T1, RBFOX1 RRM RbFoxmut (Fox-RRM*)
Test: EMSA; HiTS-Eq, 1 nM pool, 10 min; buffer printed only for the single-RNA assays: 10 mM Tris pH 7.5, 150 mM NaCl, 3.4 mM EDTA, 0.001% NP-40, 30 C
Conditions: tags: His6 N-terminal (pET28a); label: 5' 32P
Method in brief: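 Relative association constants, normalised to the cognate motif, were derived by comparing read counts of each RNA species with those of the control reaction. The RNA sequenced was the free fraction, separated by 8% native PAGE after a 10 min equilibration in 50 µL of 1 nM 5′-radiolabelled RNA (7 randomized nucleotides) with increasing concentrations of purified wild-type or mutant RbFox RRM.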

Row | Binder | binding signal
1 | B1 | 0.105 KA relative to UGCAUGU
2 | B2 | 0.0818 KA relative to UGCAUGU
3 | B3 | 0.0717 KA relative to UGCAUGU
4 | B4 | 0.112 KA relative to UGCAUGU
5 | B5 | 0.208 KA relative to UGCAUGU
6 | B6 | 0.574 KA relative to UGCAUGU
7 | B7 | 0.24 KA relative to UGCAUGU
8 | B8 | 0.12 KA relative to UGCAUGU
9 | B9 | 0.75 KA relative to UGCAUGU
10 | B10 | 0.158 KA relative to UGCAUGU
11 | B11 | 0.308 KA relative to UGCAUGU
12 | B12 | 0.915 KA relative to UGCAUGU
13 | B13 | 0.315 KA relative to UGCAUGU
14 | B14 | 0.0778 KA relative to UGCAUGU
15 | B15 | 0.104 KA relative to UGCAUGU
16 | B16 | 0.107 KA relative to UGCAUGU
17 | B17 | 0.154 KA relative to UGCAUGU

Row | Binder | binding signal
18 | B18 | 0.1 KA relative to UGCAUGU
19 | B19 | 0.174 KA relative to UGCAUGU
20 | B20 | 0.0884 KA relative to UGCAUGU
21 | B21 | 0.116 KA relative to UGCAUGU
22 | B22 | 0.0799 KA relative to UGCAUGU
23 | B23 | 0.199 KA relative to UGCAUGU
24 | B24 | 0.129 KA relative to UGCAUGU
25 | B25 | 0.415 KA relative to UGCAUGU
26 | B26 | 0.39 KA relative to UGCAUGU
27 | B27 | 0.238 KA relative to UGCAUGU
28 | B28 | 0.84 KA relative to UGCAUGU
29 | B29 | 0.175 KA relative to UGCAUGU
30 | B30 | 0.211 KA relative to UGCAUGU
31 | B31 | 0.111 KA relative to UGCAUGU
32 | B32 | 0.0812 KA relative to UGCAUGU
33 | B33 | 0.53 KA relative to UGCAUGU
34 | B34 | 0.147 KA relative to UGCAUGU
